# Laboratory results reported in PubChem BioAssay AID651658 (Broad Institute, 2012).
# In all, about 340,000 compounds went through this assay and about 5,100 (1.5%) were called active. The sample as a whole holds a higher share of actives than the screen did. Values without a mark were called inactive.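 The calls were made as follows: active = mean Tm shift, scaled 0 neutral to 100 positive control, at about 1.3% or above, every replicate too (limit read from the data); inconclusive = no clear call, values can overlap the other calls; inactive = the rest.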
# Molecular target: Fibroblast growth factor 22 (Homo sapiens) (UniProt Q9HCT0)
# Sequence (Q9HCT0 whole entry, looked up): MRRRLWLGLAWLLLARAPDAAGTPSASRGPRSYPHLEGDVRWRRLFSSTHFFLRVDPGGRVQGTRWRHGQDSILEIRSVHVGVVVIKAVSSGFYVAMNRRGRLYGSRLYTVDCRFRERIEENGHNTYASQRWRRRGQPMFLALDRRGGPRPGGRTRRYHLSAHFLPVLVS
# Experiment: FGF22 ligand-induced thermal stabilization – biophysical, thermal shift, single point, FGF22 synaptogenesis inhibitor project, primary screen (AID 651658)
# Details: recombinant FGF22 thermal shift, SYPRO orange fluorescence; at 9.99 µM; hits give high values; percent of sucrose octasulfate shift, DMSO zero
row,Compound,"activity (Tm shift, normalised)"
1,COc1ccc(CNC(=O)C2CCN(S(C)(=O)=O)CC2)cc1,43.4% (active)
2,CCC(O)CNc1nc(-n2nc(C)cc2C)nc2sc3c(c12)CC(C)(C)OC3 (stereo not given),-0.058%
3,COc1cc(NC(=O)COC(=O)c2cnc(C)cn2)c(C)cc1[N+](=O)[O-],43.3% (active)
4,C/C(=N/OC(=O)c1ccc(Br)cc1)c1ccc(C)cc1,0.152%
5,CC(NCC(=O)Nc1cc(Cl)cc(Cl)c1)c1ccccc1 (stereo not given),-0.134%
6,CCCNC(=O)N1C[C@@H]2[C@H](c3ccccc31)[C@@H](CO)N2C(=O)NC(C)C,-0.334%
7,Cc1cc(C)cc(OCC(=O)NC(C)c2ccccc2)c1 (stereo not given),0.179%
8,CC1CCN(S(=O)(=O)c2ccc3[nH]c(=O)ccc3c2)CC1,43.3% (active)
9,CC(C)CC#Cc1cnc2c(c1)C(=O)N([C@H](C)CO)C[C@H](C)[C@@H](CN(C)Cc1ccccc1)O2,0.063%
10,COC(=O)C[C@@H]1CC[C@H]2[C@H](COc3ccc(NC(=O)c4cccs4)cc3C(=O)N2C)O1,-0.323%
11,COc1ccc(CNC(=O)C2CCN(S(=O)(=O)c3ccc(SC)cc3)CC2)cc1,-0.235%
12,O=C(/C=C/c1ccc2c(c1)OCCO2)c1ccc(O)cc1,2.05% (active)
13,COc1ccc(Cc2nc3ccc(C(=O)N4CCC(N(C)C)C4)cc3o2)cc1 (stereo not given),-0.031%
14,COc1cccc(S(=O)(=O)N2C[C@H](O)COC[C@H]3O[C@@H](CC(=O)N4CCN(c5ccccc5)CC4)CC[C@@H]32)c1,0.06%
15,CN(C)CC(=O)Nc1ccc2c(c1)[C@H]1C[C@H](CC(=O)NCc3ccccn3)O[C@@H](CO)[C@H]1O2,-0.026%
16,CNC(=O)/C(C#N)=C/c1c(F)cccc1Cl,0.243%
17,CCC(=O)N(C)C[C@H]1Oc2ncc(C#CC(C)C)cc2C(=O)N([C@@H](C)CO)C[C@H]1C,0.017%
18,Cc1ccc(C(=O)Nc2nc3ccc(Cl)cc3s2)o1,0.029%
19,CC(=O)N1CCN(C(=O)C2(NC(=O)Nc3ccc(C)cc3)CCCCC2)CC1,-0.042%
20,S=C(Nc1ccc(Cl)cc1Cl)N1CCCC1,-0.146%
21,CCc1ccccc1NC(=O)CN1CCN(C(=O)c2cc(C3CC3)nn2-c2ccccc2)CC1,44.1% (active)
22,COc1ccc2c3c(n(C)c2c1)[C@@H](CO)N(Cc1ccncc1)CC31CN(C(=O)C2CCC2)C1,-0.256%
23,CC(=O)N(C)C[C@@H]1Oc2ncc(C#Cc3ccccn3)cc2C(=O)N([C@@H](C)CO)C[C@@H]1C,0.165%
24,COc1cccc(CN2CCNC(=O)C2CC(=O)N(C)CCc2ccccn2)c1 (stereo not given),43% (active)
25,CCCNC(=O)N1CC2(CCN(C(=O)C3CC3)CC2)c2c([nH]c3cc(OC)ccc23)[C@H]1CO,-0.002%

row,Compound,"activity (Tm shift, normalised)"
1,O=C(CN1C(=O)NC2(CCCCCC2)C1=O)NC1CC1,-0.266%
2,O=C(NCc1cccnc1)C(=O)Nc1nc(-c2ccccc2)cs1,0.205%
3,Cc1cc(C)cc(N2C(=O)CSC2c2cccc([N+](=O)[O-])c2)c1 (stereo not given),-0.058%
4,C[C@@H]1CN([C@H](C)CO)C(=O)c2cc(NC(=O)c3ccncc3)ccc2O[C@@H]1CN(C)C(=O)Nc1ccc(F)cc1,-0.074%
5,COc1cc(Cl)c(C)cc1NC(=O)CN1CCCCCC1,-0.091%
6,COc1cccc(NC(=O)N2C3CCCC2CC(NC(C)=O)C3)c1 (stereo not given),0.301%
7,O=C(c1ccncc1)c1ccc([N+](=O)[O-])cc1,43.1% (active)
8,O=C(c1ccncc1)N1CC2(C1)[C@@H](c1ccccc1)[C@H](CO)N2C(=O)c1ccncc1,-0.088%
9,O=C(Nc1cc(F)ccc1F)N[C@@H]1C=C[C@@H](CC(=O)N2CCc3ccccc3C2)O[C@@H]1CO,-0.137%
10,COc1ccccc1-c1ccc2c(c1)O[C@H](CN(C)C(=O)c1cccnc1)[C@H](C)CN([C@@H](C)CO)S2(=O)=O,-0.096%
11,CO[C@H]1CN(C)C(=O)c2cc(NC(=O)Nc3cccc(F)c3)ccc2OC[C@@H](C)N(C)C[C@H]1C,0.028%
12,COC(=O)c1cc(OCC(=O)NC2CCCc3ccccc32)cc(C(=O)OC)c1 (stereo not given),0.172%
13,CSc1ccc(/C=N/NC(=O)c2cccc(Cl)c2)cc1,0.743%
14,COc1ccc(C(=O)CCc2ccccc2O)c(OC)c1,-0.131%
15,OC[C@H]1[C@H](c2ccc(-c3ccccc3F)cc2)[C@H]2CN(Cc3cncnc3)CCCCN21,0.4%
16,Cc1ccc(NC(=O)O/N=C/c2cccc([N+](=O)[O-])c2)cc1,1.7% (active)
17,O=C(COc1coc(CN2CCN(c3ccccc3F)CC2)cc1=O)N1CCc2ccccc21,-0.217%
18,COc1cccc(S(=O)(=O)N2CCC3(CC2)CN[C@H](CO)c2c3c3ccc(OC)cc3n2C)c1,0.197%
19,O=C(C1CCCCC1)N1[C@H](CO)[C@@H](c2ccccc2)C12CN(Cc1cccc(Cl)c1)C2,-0.133%
20,C/C=C/c1ccccc1[C@@H]1[C@@H](CO)N(C(=O)CN2CCOCC2)[C@H]1C#N,-0.302%
21,COc1cccc(S(=O)(=O)N2C[C@@H](O)COC[C@H]3O[C@@H](CC(=O)N4CCOCC4)CC[C@@H]32)c1,-0.291%
22,Cc1cccc(C)c1NC(=O)C1(N(C(=O)c2ccccn2)c2ccc(O)cc2)CCCCC1,43% (active)
23,C/C=C/c1ccc([C@@H]2[C@H](CO)N(CC3CCOCC3)C23CN(S(=O)(=O)CC)C3)cc1,-0.282%
24,Oc1ccc(-c2nnc(Nc3ccccc3)c3ccccc23)cc1,0.298%
25,CCCNC(=O)N1CC(=O)N2[C@H](CO)[C@H](c3ccc(C#Cc4cccc(OC)c4)cc3)[C@H]2C1,0.3%
